The values below come from PubChem BioAssay (NCATS).

Assay [1] in a line: Drug repurposing screens with cells derived from glioblastoma tumor samples (AID 1345199). Also: nearly all actives have a fitted effect of over 40% in size. The note with it: GBM patient neurospheres viability, ATP luminescence, 48 h. In short, it runs like this: (§1)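 Four patient lines of CD133+ GBM neurospheres were screened at several concentrations; hits were retested in those lines plus three slower-growing GBM lines, using 48-hour treatment and ATP-based viability.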

The test system of another assay is astro (control astrocytes). The assay is described as above. The settings on record: viability, ATP luminescence, 48 h; series mostly up to 45.9 µM. In short, it runs like this:
as §1

Setting [2] is: at 45.9 µM (top of the series), tumour line B.
[3] abbreviates: at 45.9 µM (top of the series), tumour line D.
[4] abbreviates: at 46.1 µM (top of the series), tumour line C.
[5] abbreviates: at 46 µM (top of the series), tumour line A.

Results filed as inconclusive are left out. A number with no mark means an inactive call. Active and inactive are the calls of the source. Calls follow the shape of the dose curve; as a rule, active = well fitted inhibition curve with a large enough effect; inconclusive = small, poorly fitted or top-dose-only effect; inactive = flat fitted curve, though single readings scatter.
% is scaled to controls: 0 for no effect and ±100 for the full control effect; potency is read from the fitted curve at half-maximal effect.

`O=C(Nc1ccc(S(=O)(=O)N2CCOCC2)cc1)c1cc(Cl)ccc1NS(=O)(=O)c1ccc(Cl)s1`: the activity, negative = cell killing in assay [1] (setting [2]) is -15.3%. For the same molecule, the Potency in assay [1] (tumour line A) is 6.31 µM (active); in assay [1] (tumour line C) it was 25.9 µM (active); in assay [1] (tumour line D), 15.8 µM (active); in the assay with astro it was 31.6 µM (active).
As to `O=C(O)c1[nH]n(-c2ccc(S(=O)(=O)O)cc2)c(=O)c1N=Nc1ccc(S(=O)(=O)O)cc1`, the activity, negative = cell killing in assay [1] (setting [2]) is 1.15%; in assay [1] (setting [3]) it was -22.4%; in assay [1] (setting [4]), -16.3%. Moreover, the Potency in assay [1] (tumour line A) was 28.2 µM (active). For the same molecule, in the assay on astro, the Potency result is “inactive”.
For the molecule `Cc1ccc(/C=N/n2c(-c3ccccc3)csc2=S)cc1`, the activity, negative = cell killing was -0.779% in assay [1] (setting [2]), -6.23% in assay [1] (setting [3]) and -16.1% in assay [1] (setting [4]). Further, in assay [1] (tumour line A), the Potency was 17.8 µM (active). The Potency result in the assay on astro was “inactive”.
As to `O=C(O)CCCC[C@@H]1SC[C@@H]2NC(=O)N[C@@H]21`, the activity, negative = cell killing in assay [1] (setting [2]) is -20.7%; in assay [1] (setting [3]), -14.6%; in assay [1] (setting [4]) it was -26%. For the same molecule, the Potency in assay [1] (tumour line A) was 17.8 µM (active). In the assay on astro, the Potency result was “inactive”.
With `Cc1cccc(C)c1NC(=O)c1cc(S(N)(=O)=O)c(Cl)cc1O`, the activity, negative = cell killing in assay [1] (setting [2]) was -11.2%; in assay [1] (setting [3]), -8.64%; in assay [1] (setting [4]), -16.5%. Also, the Potency in assay [1] (tumour line A) was 35.5 µM (active). Moreover, in the assay with astro, the Potency result is “inactive”.
On to `COc1cc(NS(=O)(=O)c2ccc(N)cc2)nc(C)n1`, for which the activity, negative = cell killing in assay [1] (setting [2]) is -1.01%; in assay [1] (setting [3]), -8.58%; in assay [1] (setting [5]), -28.7%; in assay [1] (setting [4]), 5.24%. In addition, the Potency entry in the assay on astro is “inactive”.
`CC(C)C[C@H](NC(=O)CNC(=O)[C@H](Cc1ccc(O)cc1)NC(=O)[C@H](CO)NC(=O)[C@H](Cc1c[nH]c2ccccc12)NC(=O)[C@H](Cc1cnc[nH]1)NC(=O)[C@@H]1CCC(=O)N1)C(=O)N[C@@H](CCCN=C(N)N)C(=O)N1CCC[C@H]1C(=O)NCC(N)=O` (stereo in doubt): the activity, negative = cell killing in assay [1] (setting [2]) is -6.26%; in assay [1] (setting [3]), 6.77%; in assay [1] (setting [5]), -26%; in assay [1] (setting [4]), -6.29%. The Potency result in the assay on astro is “inactive”.
